Experiments:
PIP5K2B = tested on: T1, PIP5K2B; details: Compound Concentration (nM):1000
T1 construct: gene PIP4K2B

PIP5K2C = tested on: T2, PIP5K2C; details: Compound Concentration (nM):1000
T2 construct: gene PIP4K2C

PKAC-alpha = tested on: T3, PKAC-alpha; details: Compound Concentration (nM):1000
T3 construct: gene PRKACA

PKAC-beta = tested on: T4, PKAC-beta; details: Compound Concentration (nM):1000
T4 construct: gene PRKACB

PKMYT1 = details: Compound Concentration (nM):1000
PKN1 = details: Compound Concentration (nM):1000
PKN2 = details: Compound Concentration (nM):1000
PKNB(M.tuberculosis) = details: 1 µM
PLK1 = details: Compound Concentration (nM):1000
PLK2 = details: Compound Concentration (nM):1000
PLK3 = details: Compound Concentration (nM):1000
PLK4 = details: Compound Concentration (nM):1000
PRKCD = details: Compound Concentration (nM):1000
PRKCE = details: Compound Concentration (nM):1000
PRKCH = details: Compound Concentration (nM):1000
PRKCI = details: Compound Concentration (nM):1000
PRKCQ = details: Compound Concentration (nM):1000
PRKD1 = details: Compound Concentration (nM):1000
PRKD2 = details: Compound Concentration (nM):1000
PRKD3 = details: Compound Concentration (nM):1000
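Note: KINOMEscan scanMAX binding as percent activity remaining versus control; lower means stronger binding.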

Structure (SMILES)	Percent Control (PIP5K2B) [%]	Percent Control (PIP5K2C) [%]	Percent Control (PKAC-alpha) [%]	Percent Control (PKAC-beta) [%]	Percent Control (PKMYT1) [%]	Percent Control (PKN1) [%]	Percent Control (PKN2) [%]	Percent Control (PKNB(M.tuberculosis)) [%]	Percent Control (PLK1) [%]	Percent Control (PLK2) [%]	Percent Control (PLK3) [%]	Percent Control (PLK4) [%]	Percent Control (PRKCD) [%]	Percent Control (PRKCE) [%]	Percent Control (PRKCH) [%]	Percent Control (PRKCI) [%]	Percent Control (PRKCQ) [%]	Percent Control (PRKD1) [%]	Percent Control (PRKD2) [%]	Percent Control (PRKD3) [%]
COc1cc(N2CCN(C(C)C)CC2)ccc1Nc1nc(Nc2ccc(F)cc2C(=O)NC[C@@H](O)CO)c2cc[nH]c2n1 [GSK1392956A]	100	94	100	100	100	100	100	99	6.3	100	96	41	100	100	100	97	95	79	57	49
COc1cc2ncn(-c3cc(O[C@H](C)c4ccccc4Cl)c(C(N)=O)s3)c2cc1OC [GSK237701A]	15	20	100	96	100	100	83	62		1.8	2	30	100	91	100	78	100	100	100	49
COc1ccccc1-c1cc(/C=C2\C(=O)Nc3ncc(Br)cc32)cc(Br)c1O [GW442130X]	100	100	95	100	100	100	36	74	95	100	89	80	100	100	86	100	100	83	100	100
NS(=O)(=O)c1ccc(Nc2ncc(-c3ccccc3)o2)cc1 [GW572399X]	100	29	100	100	100	100	100	76	100	86	86	100	100	100	100	100	100	100	100	61
COc1ccc2c(-c3ccnc(Nc4cccc(OC(F)(F)F)c4)n3)cnn2n1 [GW810372X]	100	32	100	100	100	100	76	82	91	100	83	100	99	100	94	100	100	100	100	100
COc1ccc(COc2ccc(Cc3cnc(N)nc3N)cc2OC)cc1 [GW632580X]	100	100	91	100	100	82	100	69	100	100	97	72	71	100	100	88	79	100	100	100
C[C@@H](Oc1cc(-n2cnc3ccc(OC4CCN(C)CC4)cc32)sc1C(N)=O)c1ccccc1Cl [GSK579289A]	52	75	100	100	81	72	57	35		13	19	78	66	100	100	43	58	100	84	70
COC(=O)Nc1nc2ccc(Oc3ccc(NC(=O)Nc4cc(C(F)(F)F)ccc4F)cc3)cc2s1.Cl [GW693917A]	100	96	100	95	95	82	57	70	67	96	100	66	100	100	100	91	62	100	100	86
CCS(=O)(=O)c1ccc(OC)c(Nc2ncc(-c3cccc(F)c3)o2)c1 [GW621970X]	99	3.8	100	100	100	100	68	100	96	93	100	40	100	100	100	100	100	100	100	85
CC1=C(C(=O)Nc2ccc3[nH]ncc3c2)C(c2ccc3ccccc3c2)CC(=O)N1 (centres unmarked) [GSK270822A]	100	83	64	68	90	45	76	87	73	100	82	88	100	100	100	80	82	100	100	22
C/C(Nc1ccc(S(N)(=O)=O)cc1)=C1/C(=O)Nc2ccccc21 [GW335962X]	100	93	100	87	91	83	74	83	90	87	83	74	95	96	100	100	81	100	100	86
NS(=O)(=O)c1ccc(N/N=C2\C(=O)Nc3ccc(-c4cnco4)cc32)cc1 [GW276655]	69	100	88	94	95	100	87	78	77	83	76	60	75	100	100	54	81	100	94	100
COc1cc(C)c(N(C)C(=O)CN(C)C)cc1Nc1nc(Nc2cccc(F)c2C(N)=O)c2cc[nH]c2n1 [GSK2219385]	100	92	100	100	78	89	88	63	81	100	94	84	100	100	100	82	92	100	89	88
COc1ccc2[nH]c3c4[nH]c5ccc(OC)cc5c4c4c(c3c2c1)C(=O)NC4=O [GW296115X]	100	28	87	89	97	42	52	67	90	95	88	1.4	93	75	35	63	44	68	62	75
COc1ccc2cc(-c3c(-c4ccncc4)nc(-c4ccc(S(C)(=O)=O)cc4C)n3C)ccc2c1 [SB-633825]	83	73	96	65	89	86	100	83	63	89	67	85	91	90	100	68	59	84	100	29
COc1cc2ncnc(Nc3ccc4c(cnn4Cc4ccccc4)c3)c2cc1OC.Cl [GW282449A]	100	73	100	37	100	100	100	100	91	100	100	100	100	64	100	100	100	100	100	98
Cl.O=S1CCN(Cc2ccc(-c3ccc4ncnc(Nc5ccc(OCc6ccccc6)c(F)c5)c4c3)o2)CC1 [GW576924A]	100	63	100	100	100	100	100	100	100	100	100	100	100	91	100	100	100	100	100	100
CN1CCN(C(=O)c2ccc(NC(=O)Nc3ccc(N(C)c4ccnc(Nc5ccc(CS(C)(=O)=O)cc5)n4)cc3)cc2)CC1.Cl [GW830263A]	17	0.9	100	100	96	70	100	87	100	100	100	2.7	100	99	100	74	51	100	100	100
CCc1ccc(Oc2nccc(-c3c(-c4ccc(F)cc4)ncn3C3CCNCC3)n2)cc1 [SB-242719]	100	100	36	31	89	94	91	81	98	77	83	79	100	95	100	95	84	95	85	70
Cl.O=C(Nc1ccc(Oc2ccc3[nH]c(NC(=O)c4ccccc4)nc3c2)cc1)Nc1cc(C(F)(F)F)ccc1F [GW709042A]	100	97	100	100	100	100	60	88	100	98	92	77	87	100	100	90	100	100	100	83

Reference: paper PMC7826789 (International Journal of Molecular Sciences, 2021)
